The record followed here is PubChem BioAssay (NCI).

Some test systems named below: DU-145 prostate; K-562 leukemia; MALME-3M melanoma; MDA-MB-231 breast; RXF 393 renal; SF-268 CNS; SF-295 CNS; SF-539 CNS; UACC-257 melanoma; M14 melanoma; HCT-15 colon; HT29 colon; SNB-75 CNS; SNB-19 CNS; U251 CNS; PC-3 prostate; SK-MEL-5 melanoma; UACC-62 melanoma; LOX IMVI melanoma; SK-MEL-28 melanoma.
Experiment in all cases: NCI-60 one-dose screen, 48 h (100 = growth as untreated, 0 = no growth, -100 = all killed)
Conditions in all cases: 10 µM unless noted

This is part of a sample that, as a whole, favours compounds with a hit. Of some 83,000 tested, about 20% had one in any assay.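 For each line, cells grew in 96-well plates with the test compound present at a single concentration for 48 hours.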 Unmarked numbers belong to inactive results. Calls of active or inactive are those of the source. The calls were made as follows: active = growth percent below 10; inactive = the rest.

With `C[C@H]1C=C(C[C@@H](O)CC#CC#CCCCCC[C@@H](O)[C@H]2CCC(=O)O2)C(=O)O1`, the growth is 109% in the assay with DU-145 prostate; 86.3% in the assay with K-562 leukemia; 105% in the assay on MALME-3M melanoma; 96.4% in the assay with MDA-MB-231 breast; 103% with RXF 393 renal; 110% with SF-268 CNS. Moreover, the growth in the assay on SF-295 CNS is 106%; with SF-539 CNS, 93.1%; in the assay with UACC-257 melanoma, 91.8%; with M14 melanoma, 137%; with HCT-15 colon, 110%; in the assay on HT29 colon it was 99.1%. In addition, the growth was 118% in the assay with SNB-75 CNS; 102% with SNB-19 CNS; 99.4% in the assay on U251 CNS; 111% in the assay with PC-3 prostate; 99.8% in the assay with SK-MEL-5 melanoma; 95.1% in the assay on UACC-62 melanoma. Further, the growth is 92.6% in the assay on LOX IMVI melanoma and 123% in the assay with SK-MEL-28 melanoma.

Take `COc1cc(-c2nc(SCC(=O)Nc3ccc(C(C)=O)cc3)[nH]c(=O)c2C#N)cc(OC)c1OC`: the growth with DU-145 prostate was 14.1%; with K-562 leukemia, 0.453% (active); with MALME-3M melanoma, 69.5%; in the assay with MDA-MB-231 breast, 19.7%; with RXF 393 renal, 24.6%; with SF-268 CNS, 26.9%. Moreover, the growth with SF-295 CNS is 3.4% (active); in the assay with SF-539 CNS, -22.9% (active); in the assay on UACC-257 melanoma it was 53.7%; in the assay on M14 melanoma, 5.17% (active); in the assay on HCT-15 colon, 40.2%; with HT29 colon, 6.82% (active). For the same compound, the growth in the assay with SNB-75 CNS is 38.3%; with SNB-19 CNS, 58.2%; with U251 CNS, 16%; in the assay on PC-3 prostate, 18%; in the assay with SK-MEL-5 melanoma, 15.2%; in the assay with UACC-62 melanoma, 36%. The growth in the assay with LOX IMVI melanoma was 18.5%; in the assay with SK-MEL-28 melanoma it was 57.8%.

In the case of `O=C1OC(=O)C2C3CC(c4ccccc43)C12` (stereo not given), the growth in the assay with DU-145 prostate was 145%; in the assay with K-562 leukemia it was 111%; with MALME-3M melanoma it was 101%; in the assay on MDA-MB-231 breast it was 117%; with RXF 393 renal, 116%; with SF-268 CNS, 123%. Further, the growth was 101% in the assay on SF-295 CNS; 103% with SF-539 CNS; 91.8% in the assay on UACC-257 melanoma; 112% in the assay on M14 melanoma; 94.5% with HCT-15 colon; 112% in the assay with HT29 colon. The growth was 89.4% with SNB-75 CNS; 107% in the assay on SNB-19 CNS; 97.4% in the assay with U251 CNS; 92.1% in the assay on PC-3 prostate; 112% in the assay on SK-MEL-5 melanoma; 105% in the assay on UACC-62 melanoma. Also, the growth with LOX IMVI melanoma is 103%; in the assay on SK-MEL-28 melanoma it was 116%.

Regarding `Nc1ccc(S(=O)(=O)Nc2ccnn2-c2ccccc2)cc1`, the growth in the assay on DU-145 prostate is 118%; in the assay with K-562 leukemia, 89%; in the assay on MALME-3M melanoma it was 103%; with MDA-MB-231 breast, 102%; in the assay with RXF 393 renal, 120%; in the assay with SF-268 CNS, 107%. Moreover, the growth with SF-295 CNS was 102%; in the assay with SF-539 CNS, 103%; in the assay on UACC-257 melanoma it was 103%; in the assay on M14 melanoma it was 109%; in the assay with HCT-15 colon, 100%; in the assay on HT29 colon, 109%. Further, the growth in the assay on SNB-75 CNS was 106%; with SNB-19 CNS, 108%; in the assay with U251 CNS, 94.4%; in the assay on PC-3 prostate, 90.1%; in the assay with SK-MEL-5 melanoma, 105%; in the assay on UACC-62 melanoma, 107%. The figures for the growth with LOX IMVI melanoma and in the assay on SK-MEL-28 melanoma were 93.2% and 119%, respectively.

As to `CC(=O)Nc1ccc([I+]c2ccc([N+](=O)[O-])cc2)cc1`, the growth in the assay with DU-145 prostate is 107%; in the assay with K-562 leukemia, 69.3%; in the assay with MALME-3M melanoma, 43.6%; in the assay with MDA-MB-231 breast, 113%; in the assay with RXF 393 renal, 129%; in the assay on SF-268 CNS, 99.4%. The growth was 118% in the assay on SF-295 CNS; 101% with SF-539 CNS; 90.4% with UACC-257 melanoma; 83% with M14 melanoma; 100% in the assay with HCT-15 colon; 81.3% with HT29 colon. Further, the growth in the assay on SNB-75 CNS is 90.5%; in the assay with SNB-19 CNS, 109%; in the assay with U251 CNS, 81.1%; in the assay with PC-3 prostate, 82.3%; in the assay on SK-MEL-5 melanoma, 80.6%; in the assay on UACC-62 melanoma it was 81.1%. Also, the growth was 90.5% in the assay with LOX IMVI melanoma and 106% in the assay with SK-MEL-28 melanoma.

On to `CCC1(C(N)=O)CC2C=CC1CC2` (stereo not given), for which the growth in the assay with DU-145 prostate was 116%; in the assay with K-562 leukemia it was 113%; in the assay on MALME-3M melanoma it was 113%; with MDA-MB-231 breast, 97.8%; with RXF 393 renal it was 108%; in the assay with SF-268 CNS it was 110%. Moreover, the growth in the assay with SF-295 CNS is 102%; with SF-539 CNS, 102%; in the assay on UACC-257 melanoma, 77.1%; in the assay with M14 melanoma it was 91.4%; in the assay with HCT-15 colon it was 109%; in the assay with HT29 colon, 106%. For the same compound, the growth in the assay with SNB-75 CNS is 95.9%; with SNB-19 CNS, 90.2%; in the assay on U251 CNS, 110%; in the assay with PC-3 prostate it was 103%; in the assay with SK-MEL-5 melanoma, 98.7%; in the assay on UACC-62 melanoma it was 104%. In addition, the growth was 96.2% in the assay with LOX IMVI melanoma and 125% with SK-MEL-28 melanoma.

As for `O=C(Nc1ccc(-n2ccc3c(NC(=O)c4ccccc4)ncnc32)cc1)Nc1ccc(Cl)c(C(F)(F)F)c1`, the growth was -22.7% (active) in the assay with DU-145 prostate; 0.237% (active) with K-562 leukemia; 15% in the assay on MALME-3M melanoma; 12% in the assay with MDA-MB-231 breast; -56.9% (active) in the assay with RXF 393 renal; -15% (active) in the assay with SF-268 CNS. Besides, the growth in the assay with SF-295 CNS was -37.6% (active); in the assay with SF-539 CNS, 13.5%; in the assay with UACC-257 melanoma it was 7.73% (active); with M14 melanoma, 3.01% (active); in the assay with HCT-15 colon it was -53.2% (active); in the assay on HT29 colon, -85.8% (active). The growth in the assay with SNB-75 CNS is 53.5%; in the assay with SNB-19 CNS, 9.33% (active); in the assay with U251 CNS, -79.6% (active); with PC-3 prostate it was -38.8% (active); in the assay on SK-MEL-5 melanoma, 8.12% (active); in the assay with UACC-62 melanoma it was 29.7%. The values for the growth in the assay with LOX IMVI melanoma and in the assay on SK-MEL-28 melanoma were 2.99% (active) and 34.6%, respectively.

`O=[N+]([O-])c1cccc(C(c2ccccc2)c2ccccc2)c1`: the growth in the assay with DU-145 prostate was 110%; in the assay with K-562 leukemia it was 73.7%; in the assay on MALME-3M melanoma, 97%; with MDA-MB-231 breast, 83.1%; in the assay on RXF 393 renal it was 102%; in the assay on SF-268 CNS, 99.8%. Besides, the growth is 76.7% in the assay with SF-295 CNS; 101% in the assay with SF-539 CNS; 102% with UACC-257 melanoma; 97% with M14 melanoma; 95.3% in the assay on HCT-15 colon; 79.8% in the assay on HT29 colon. Moreover, the growth in the assay with SNB-75 CNS was 86.4%; in the assay on SNB-19 CNS it was 97.3%; in the assay with U251 CNS, 90.9%; with PC-3 prostate, 70.4%; in the assay with SK-MEL-5 melanoma, 101%; in the assay on UACC-62 melanoma it was 86.7%. The figures for the growth with LOX IMVI melanoma and in the assay on SK-MEL-28 melanoma were 87.3% and 107%, respectively.
